PubChem BioAssay (NCATS)
Inconclusive results are not listed. Active and inactive are the calls of the source. Unless noted, calls follow the shape of the dose curve; as a rule, active = well fitted curve in the direction sought with a large enough effect; inconclusive = small, poorly fitted or top-dose-only effect, or another doubt; inactive = no such curve, though single readings can be large; an effect the other way counts as inactive or inconclusive.

Legend:
[1] = target: Glucocorticoid receptor (Homo sapiens) (UniProt P04150); test: GR-GFP Redistribution (AID 450;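 active = compounds whose dose series gives a full or clear partial fitted curve of increased nuclear translocation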; also: potency is read from the fitted curve at half-maximal effect); conditions: U2OS GR-GFP nuclear translocation, laser cytometry, 2 h
Sequence of Glucocorticoid receptor (Homo sapiens) (P04150 whole entry, looked up, the tested form may be a part): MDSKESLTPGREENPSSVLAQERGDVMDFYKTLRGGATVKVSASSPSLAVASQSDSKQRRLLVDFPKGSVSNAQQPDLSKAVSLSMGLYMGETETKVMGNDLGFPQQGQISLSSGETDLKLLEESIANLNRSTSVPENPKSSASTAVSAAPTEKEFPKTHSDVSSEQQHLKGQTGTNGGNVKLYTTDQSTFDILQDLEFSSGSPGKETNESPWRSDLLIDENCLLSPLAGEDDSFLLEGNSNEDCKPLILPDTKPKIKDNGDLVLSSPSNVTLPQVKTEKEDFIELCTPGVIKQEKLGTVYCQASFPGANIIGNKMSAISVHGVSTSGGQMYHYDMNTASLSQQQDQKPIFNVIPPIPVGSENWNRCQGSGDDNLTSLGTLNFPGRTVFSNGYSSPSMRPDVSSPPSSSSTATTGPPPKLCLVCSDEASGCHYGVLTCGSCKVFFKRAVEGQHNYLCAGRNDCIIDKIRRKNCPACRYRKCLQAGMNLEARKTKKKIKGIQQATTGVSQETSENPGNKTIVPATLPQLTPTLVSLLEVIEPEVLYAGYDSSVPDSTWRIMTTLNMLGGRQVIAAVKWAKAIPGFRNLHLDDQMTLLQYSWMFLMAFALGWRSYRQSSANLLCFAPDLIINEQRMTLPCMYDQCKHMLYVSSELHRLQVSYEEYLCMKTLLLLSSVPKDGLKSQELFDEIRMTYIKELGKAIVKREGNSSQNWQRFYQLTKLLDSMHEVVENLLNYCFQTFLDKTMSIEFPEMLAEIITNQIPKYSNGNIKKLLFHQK

[2] = system: Zika virus NS2B-NS3 protease; test: Primary screen GU AMC qHTS for Zika virus inhibitors (AID 1347154); conditions: Zika NS2B-NS3 unlinked protease, AMC fluorogenic substrate; series mostly up to 54.1 µM;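 also: 0% = no-inhibitor control and -100% = no-enzyme control; nearly all actives have a fitted effect of over 70% in size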
Outline: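 Fluorogenic AMC-substrate cleavage by noncovalent NS2B-NS3 protease complex (25 nM, pH 8.0 Tris buffer with Tween 20) followed for 15 minutes at room temperature (~20% conversion). Percent inhibition from ex340/em450 signal change, fitted by 4-parameter Hill equation.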

[3] = Primary qHTS for small molecule stabilizers of the endoplasmic reticulum resident proteome: Secreted ER Calcium Modulated Protein (SERCaMP) assay (AID 1508630); conditions: SH-SY5Y GLuc-SERCaMP (Gaussia luciferase released on ER calcium loss) secretion, thapsigargin, luminescence; series mostly up to 38.4 µM; also: % is scaled to controls: 0 for no effect and ±100 for the full control effect
Outline: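 GLuc-SERCaMP-expressing SH-SY5Y cells, pretreated 16 h with compound, are challenged with thapsigargin to empty ER calcium stores; after 4 h, coelenterazine is added directly to the medium and luminescence is imaged.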

[4] = target: Cytochrome P450 1A2 (Homo sapiens) (UniProt P05177); test: p450-cyp1a2 (AID 410; calls by dose curve; also: potency is read from the fitted curve at half-maximal effect); conditions: recombinant CYP1A2, luciferin-ME demethylation, luminescence; series mostly up to 57 µM
Sequence of Cytochrome P450 1A2 (Homo sapiens) (P05177 whole entry, looked up): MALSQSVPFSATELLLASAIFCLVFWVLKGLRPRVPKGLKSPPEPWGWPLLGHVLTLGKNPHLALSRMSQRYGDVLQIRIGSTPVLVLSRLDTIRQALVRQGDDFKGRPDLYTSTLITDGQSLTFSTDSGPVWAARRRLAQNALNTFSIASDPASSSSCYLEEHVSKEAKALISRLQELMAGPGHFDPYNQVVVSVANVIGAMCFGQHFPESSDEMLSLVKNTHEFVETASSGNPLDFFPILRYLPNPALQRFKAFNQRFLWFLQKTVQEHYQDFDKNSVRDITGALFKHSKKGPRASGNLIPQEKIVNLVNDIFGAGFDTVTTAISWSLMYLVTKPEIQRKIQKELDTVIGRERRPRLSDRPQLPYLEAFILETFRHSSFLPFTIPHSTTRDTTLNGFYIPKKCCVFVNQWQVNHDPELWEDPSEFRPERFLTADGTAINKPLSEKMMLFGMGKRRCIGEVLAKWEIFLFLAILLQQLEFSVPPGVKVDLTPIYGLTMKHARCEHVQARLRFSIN
Outline: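 Luminescent readout of luciferin formed from Luciferin-ME by human CYP1A2; data normalized against complete inhibition by 57 uM furafylline. Enzyme 20nM, substrate 100uM at Km, 100mM KPO4 buffer, 60 min reaction at room temperature.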

[5] = target: Mitogen-activated protein kinase 10 (Mus musculus) (UniProt Q61831); test: JNK3 AlphaScreen Assay (AID 530; active = well fitted curve in either direction with a large enough effect, not every such curve was filed as active;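 also: kinase came from lysate of stimulated human HepG2 cells; signal reports phosphorylation of biotinylated GST-cJun 1-79 at Ser73 with 10 µM ATP; % is scaled to controls: 0 for no effect and ±100 for the full control effect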); conditions: JNK3 lysate, c-Jun phosphorylation; series mostly up to 57.1 µM
Outline: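 Compound titrations were preincubated 15 minutes at room temperature with substrate, antibody and pre-activated JNK3-containing HepG2 lysate. Reactions were started with 10 uM ATP and stopped with EDTA-containing bead buffer for AlphaScreen detection.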

[6] = target: Cytochrome P450 3A4 (Homo sapiens) (UniProt P08684); test: qHTS Assay for Inhibitors and Substrates of Cytochrome P450 3A4 (AID 884); conditions: recombinant CYP3A4, Luciferin-PPXE luminescence; series mostly up to 57.1 µM; also: potency is read from the fitted curve at half-maximal effect; nearly all actives have a fitted effect of over 50% in size
Sequence of Cytochrome P450 3A4 (Homo sapiens) (P08684 whole entry, looked up): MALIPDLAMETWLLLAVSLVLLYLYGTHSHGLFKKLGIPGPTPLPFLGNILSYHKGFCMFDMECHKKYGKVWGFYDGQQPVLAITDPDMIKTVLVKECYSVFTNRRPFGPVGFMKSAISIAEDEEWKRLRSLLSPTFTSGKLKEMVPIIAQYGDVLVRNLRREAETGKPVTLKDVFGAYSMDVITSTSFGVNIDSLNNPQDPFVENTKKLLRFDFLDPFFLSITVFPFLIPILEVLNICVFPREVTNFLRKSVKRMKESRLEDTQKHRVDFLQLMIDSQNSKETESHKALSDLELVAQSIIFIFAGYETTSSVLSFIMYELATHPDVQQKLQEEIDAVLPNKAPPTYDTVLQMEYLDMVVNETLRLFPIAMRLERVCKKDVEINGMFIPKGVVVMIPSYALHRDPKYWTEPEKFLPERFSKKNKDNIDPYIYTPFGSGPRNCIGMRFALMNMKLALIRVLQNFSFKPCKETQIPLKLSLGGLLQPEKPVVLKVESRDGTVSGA
Outline: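 20 nM human CYP3A4 with 25 uM Luciferin-PPXE (at KM) in 200 mM KPO4, preincubated 10 min with compound; NADPH regeneration started a 60 min RT reaction. Luciferin detected by luminescence, normalized to 57 uM ketoconazole as full inhibition.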

[7] = target: Cytochrome P450 3A4 (Homo sapiens) (UniProt P08684); test: qHTS Assay for Activators of Cytochrome P450 3A4 (AID 885); conditions: recombinant CYP3A4, Luciferin-PPXE luminescence, 60 min; series mostly up to 57.1 µM; also: nearly all actives have a fitted effect of over 65% in size
Outline: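 Quantitative HTS format: compounds preincubated with 20nM human CYP3A4 and Luciferin-PPXE substrate at KM, reaction started by NADPH regeneration, stopped after 60 min, luciferase luminescence read 20 min later.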

[8] = target: Ubiquitin carboxyl-terminal hydrolase 1 (Homo sapiens) (UniProt O94782); test: Inhibitors of USP1/UAF1: Pilot qHTS (AID 504865); conditions: purified USP1/UAF1, Ub-rhodamine cleavage fluorescence; series mostly up to 114 µM;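 also: rhodamine fluorescence freed from ubiquitin-rhodamine substrate followed over time; top concentration of the series differs between compounds; % is scaled to controls: 0 for no effect and ±100 for the full control effect; nearly all actives have a fitted effect of over 35% in size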
Sequence of Ubiquitin carboxyl-terminal hydrolase 1 (Homo sapiens) (O94782 whole entry, looked up): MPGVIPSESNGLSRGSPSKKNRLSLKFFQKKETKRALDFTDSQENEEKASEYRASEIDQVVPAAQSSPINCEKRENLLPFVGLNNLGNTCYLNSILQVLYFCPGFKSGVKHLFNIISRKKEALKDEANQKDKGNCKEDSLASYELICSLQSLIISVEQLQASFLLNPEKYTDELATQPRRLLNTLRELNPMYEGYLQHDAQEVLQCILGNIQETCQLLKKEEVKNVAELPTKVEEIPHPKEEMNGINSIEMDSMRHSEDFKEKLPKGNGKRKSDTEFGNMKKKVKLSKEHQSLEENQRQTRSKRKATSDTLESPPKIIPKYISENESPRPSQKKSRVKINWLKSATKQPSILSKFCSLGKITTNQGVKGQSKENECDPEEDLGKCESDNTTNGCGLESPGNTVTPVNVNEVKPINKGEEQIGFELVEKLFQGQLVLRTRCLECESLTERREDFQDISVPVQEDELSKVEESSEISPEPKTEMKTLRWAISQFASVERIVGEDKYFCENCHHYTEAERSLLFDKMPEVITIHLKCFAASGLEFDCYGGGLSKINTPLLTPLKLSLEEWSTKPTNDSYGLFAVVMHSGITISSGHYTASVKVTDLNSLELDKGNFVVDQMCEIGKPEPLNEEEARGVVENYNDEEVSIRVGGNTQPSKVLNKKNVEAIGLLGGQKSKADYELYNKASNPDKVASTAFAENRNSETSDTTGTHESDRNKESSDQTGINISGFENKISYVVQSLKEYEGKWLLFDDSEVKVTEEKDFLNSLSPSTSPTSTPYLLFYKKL
Outline: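 Deubiquitinase activity followed as kinetic rhodamine fluorescence release from 150 nM Ub-Rho. 1 nM USP1/UAF1 with compound, after 15 min room-temperature preincubation, in HEPES pH 7.8 buffer containing TCEP, EDTA, BSA and Tween-20.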

[9] = target: DNA dC->dU-editing enzyme APOBEC-3G (Homo sapiens) (UniProt Q9HC16); test: qHTS for inhibitors of Vif-A3G interactions: Validation (AID 588379); conditions: Vif-A3G protein interaction assay; series mostly up to 46.1 µM; also: 0% is about no effect
Sequence of DNA dC->dU-editing enzyme APOBEC-3G (Homo sapiens) (Q9HC16 whole entry, looked up): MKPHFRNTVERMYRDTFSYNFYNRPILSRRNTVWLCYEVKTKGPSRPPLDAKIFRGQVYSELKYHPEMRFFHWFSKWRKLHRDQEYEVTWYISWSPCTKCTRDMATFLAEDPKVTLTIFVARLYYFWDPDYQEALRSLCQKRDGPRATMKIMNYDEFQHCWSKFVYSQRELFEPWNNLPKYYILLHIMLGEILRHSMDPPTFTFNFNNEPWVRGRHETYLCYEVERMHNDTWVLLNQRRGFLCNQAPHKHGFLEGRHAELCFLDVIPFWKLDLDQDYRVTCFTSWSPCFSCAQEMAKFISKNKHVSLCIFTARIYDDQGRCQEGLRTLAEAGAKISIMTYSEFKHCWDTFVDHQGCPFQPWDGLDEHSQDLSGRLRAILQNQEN
Outline: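 HeLa cells stably expressing Vif and A3G-eYFP, 700 cells/well, incubated overnight at 37 deg C, then exposed to compound overnight at 37 deg C. Inhibition of Vif-mediated degradation read as increased yellow fluorescence (Ex 488/Em 500-530) by laser-scanning cytometry.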

[10] = target: Glucocorticoid receptor (Homo sapiens) (UniProt P04150); test: GR-EFC Redistribution (AID 451; calls by dose curve; also: potency is read from the fitted curve at half-maximal effect); conditions: CHO-K1 GR-EFC translocation, beta-gal luminescence, 2 h
Outline: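 Translocation of GR-ED fusion to nuclear EA restores b-gal, read by luminescence after 1 h room-temperature detection. Engineered CHO-K1 biosensor cells, 1,000/well, exposed 2 h at 37 C to titrations up to 46 uM final.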

[11] = target: 3',5'-cyclic-AMP phosphodiesterase 4B (Homo sapiens) (UniProt Q07343); test: qHTS Assay for Inhibitors of PDE-IV (AID 607; active = well fitted activation curve with a large enough effect in the main read-out, with a control signal flat, not every such curve was filed as active; also: % of control where 0% means no effect); conditions: HEK293 ACTOne CNG channel cells, membrane potential fluorescence; series mostly up to 22.9 µM
Sequence of 3',5'-cyclic-AMP phosphodiesterase 4B (Homo sapiens) (Q07343 whole entry, looked up): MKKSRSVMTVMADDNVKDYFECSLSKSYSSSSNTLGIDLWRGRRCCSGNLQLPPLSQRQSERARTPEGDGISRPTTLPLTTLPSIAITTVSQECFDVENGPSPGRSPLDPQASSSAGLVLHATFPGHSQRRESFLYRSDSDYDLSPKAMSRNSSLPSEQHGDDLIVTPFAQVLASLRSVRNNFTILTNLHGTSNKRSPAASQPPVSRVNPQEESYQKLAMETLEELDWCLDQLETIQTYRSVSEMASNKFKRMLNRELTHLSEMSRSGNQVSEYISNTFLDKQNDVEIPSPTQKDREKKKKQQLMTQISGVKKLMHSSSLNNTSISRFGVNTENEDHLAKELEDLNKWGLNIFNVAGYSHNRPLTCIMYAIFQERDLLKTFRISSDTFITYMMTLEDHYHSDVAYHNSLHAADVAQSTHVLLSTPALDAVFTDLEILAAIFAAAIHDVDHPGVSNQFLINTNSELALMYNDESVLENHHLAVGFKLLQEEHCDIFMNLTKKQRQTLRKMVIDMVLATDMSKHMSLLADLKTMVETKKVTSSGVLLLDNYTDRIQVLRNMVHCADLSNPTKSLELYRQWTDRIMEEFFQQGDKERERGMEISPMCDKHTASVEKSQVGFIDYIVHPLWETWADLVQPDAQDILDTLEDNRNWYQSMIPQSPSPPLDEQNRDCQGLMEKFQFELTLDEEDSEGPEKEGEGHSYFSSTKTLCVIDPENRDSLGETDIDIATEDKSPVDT
Outline: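 Live HEK293 cells with a modified cyclic nucleotide-gated (CNG) channel report intracellular cAMP via membrane-potential dye fluorescence (ex 535/em 590 nm). Endogenous PDE-IV was targeted. Compounds were tested at up to 22.9 uM final; RO 20-1724 100 uM served as control.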

[12] = target: Cytochrome P450 2D6 (Homo sapiens) (UniProt P10635); test: qHTS Assay for Inhibitors and Substrates of Cytochrome P450 2D6 (AID 891); conditions: recombinant CYP2D6, luciferin-ME EGE luminescence; series mostly up to 57.1 µM; also: potency is read from the fitted curve at half-maximal effect; nearly all actives have a fitted effect of over 60% in size
Outline: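 Human CYP2D6 (5 nM) with 30 uM Luciferin-ME EGE (at Km) in 100 mM KPO4, compound preincubated 10 min, then NADPH regeneration system for 60 min at room temperature. Luciferin read by luminescence; normalized to 1.43 uM quinidine.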

[13] = target: Cytochrome P450 2C19 (Homo sapiens) (UniProt P33261); test: qHTS Assay for Inhibitors and Substrates of Cytochrome P450 2C19 (AID 899); conditions: recombinant CYP2C19, luciferin-H EGE luminescence; series mostly up to 57.1 µM; also: potency is read from the fitted curve at half-maximal effect; nearly all actives have a fitted effect of over 60% in size
Outline: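 Luminescence readout of luciferin formed from 10uM Luciferin-H EGE (KM level) by 5 nM CYP2C19 in 50mM KPO4. 60 min NADPH-driven reaction at 37C after 10 min compound preincubation; data scaled to 57uM ketoconazole inhibition.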

[14] = target: Guanine nucleotide-binding protein G(i) subunit alpha-1 (Homo sapiens) (UniProt P63096); test: qHTS Assay for Inhibitors of RGS12 GoLoco Motif Activity (Green Fluorophore) (AID 879); conditions: Galphai1/FITC-RGS12 GoLoco peptide, fluorescence polarization; series mostly up to 57.1 µM;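 also: 0% = labeled peptide with Gαi1 and full inhibition = labeled peptide alone without protein; negative values mean loss of peptide binding seen as reduced polarization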
Outline: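 Fluorescence polarization assay: 50 nM Gαi1 with 10 nM FITC-labeled RGS12 GoLoco peptide in 10 mM Tris pH 7.5, 150 mM NaCl, 0.1 mM GDP, 0.05% NP40, 10 min at room temperature with compound.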

[15] = qHTS Assay for Identification of Small Molecule Antagonists for NFkB Signaling Pathway (AID 895; active = well fitted inhibition curve with a large enough effect in the signal ratio, with a control signal flat, not every such curve was filed as active; the % refers to the signal ratio; also: % is scaled to controls: 0 for no effect and ±100 for the full control effect); conditions: NFkB beta-lactamase reporter cells, FRET ratio 460/530, stimulated with 10 pM TNF alpha; series mostly up to 38.3 µM
Outline: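 Beta-lactamase reporter read-out (460 and 530 nm emission ratio, 405 nm excitation, 2 hrs substrate loading RT) after 5 hr stimulation with 10 pM TNF alpha in compound-treated NFkB-bla ME-180 cells in low-serum medium.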

[16] = qHTS Assay for Identification of Small Molecule Agonists for Thrombopoietin (TPO) Signaling Pathway (AID 917); conditions: TPO signaling pathway reporter cells, agonist qHTS, stimulated with TPO at its EC50; series mostly up to 38.5 µM; also: potency is read from the fitted curve at half-maximal effect
Outline: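 Reporter: GpIIb promoter–luciferase in murine Ba/F3 expressing human TPO receptor. Pre-starved of IL-3 overnight; compounds with 26 pM TPO, 24 hrs, 37 C/5% CO2; luminescence read.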

[17] = target: Muscarinic acetylcholine receptor M1 (Rattus norvegicus) (UniProt P08482); test: qHTS Assay for Antagonists of Acetylcholine Muscarinic M1 Receptor: Kinetic Measurement of Intracellular Calcium Response (AID 943); conditions: M1-expressing cells, kinetic intracellular calcium fluorescence; series mostly up to 35.3 µM;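 also: Fluo-4 calcium signal as peak divided by basal fluorescence over 4 min; nearly all actives have a fitted effect of over 75% in size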
Sequence of Muscarinic acetylcholine receptor M1 (Rattus norvegicus) (P08482 whole entry, looked up): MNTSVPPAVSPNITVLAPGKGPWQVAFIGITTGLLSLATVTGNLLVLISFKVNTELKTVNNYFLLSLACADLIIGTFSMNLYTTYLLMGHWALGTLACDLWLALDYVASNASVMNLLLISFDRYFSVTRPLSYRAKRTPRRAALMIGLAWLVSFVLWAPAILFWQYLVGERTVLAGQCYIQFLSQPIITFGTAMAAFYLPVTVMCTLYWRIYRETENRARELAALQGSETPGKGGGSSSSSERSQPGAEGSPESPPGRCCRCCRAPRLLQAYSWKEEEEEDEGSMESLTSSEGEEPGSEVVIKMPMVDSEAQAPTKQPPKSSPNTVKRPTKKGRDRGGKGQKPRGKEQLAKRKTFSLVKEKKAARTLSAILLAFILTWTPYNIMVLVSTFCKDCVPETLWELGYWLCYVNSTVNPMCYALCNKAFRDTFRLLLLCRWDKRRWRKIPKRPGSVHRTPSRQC
Outline: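 Rat M1-CHO cells, 2000/well, overnight → Fluo-4 no-wash dye with probenecid, 1 h 37C → compound 10 min, room temp → basal read 6 s → carbachol EC80 (100 nM) → 4 min kinetic read; peak/basal.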

[18] = target: Muscarinic acetylcholine receptor M1 (Rattus norvegicus) (UniProt P08482); test: qHTS Assay for Antagonists of Acetylcholine Muscarinic M1 Receptor: Measurement of IP-One Response (AID 944); conditions: CHO-M1 cells, IP-One HTRF, antagonist mode; series mostly up to 46.1 µM; also: nearly all actives have a fitted effect of over 75% in size; also: potency is read from the fitted curve at half-maximal effect
Outline: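 M1-CHO (rat), 2000 cells/well, overnight recovery; cpd 10 min; carbachol EC80 (200 nM), 30 min, HEPES buffer + 50 mM LiCl pH 7.4; IP-One HTRF, Ex 337, Em 620/665 nm.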

[19] = target: Pyruvate kinase PKM (Homo sapiens) (UniProt P14618); test: qHTS Assay for Activators of Human Muscle Pyruvate Kinase (AID 954; active = well fitted curve in the direction sought with a large enough effect, not every such curve was filed as active;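 also: 0% = uninhibited enzyme and -100% = no enzyme or full thiadiazolimine inhibition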); conditions: purified human muscle pyruvate kinase, luciferase-coupled luminescence, 1 h; series mostly up to 57.5 µM
Sequence of Pyruvate kinase PKM (Homo sapiens) (P14618 whole entry, looked up): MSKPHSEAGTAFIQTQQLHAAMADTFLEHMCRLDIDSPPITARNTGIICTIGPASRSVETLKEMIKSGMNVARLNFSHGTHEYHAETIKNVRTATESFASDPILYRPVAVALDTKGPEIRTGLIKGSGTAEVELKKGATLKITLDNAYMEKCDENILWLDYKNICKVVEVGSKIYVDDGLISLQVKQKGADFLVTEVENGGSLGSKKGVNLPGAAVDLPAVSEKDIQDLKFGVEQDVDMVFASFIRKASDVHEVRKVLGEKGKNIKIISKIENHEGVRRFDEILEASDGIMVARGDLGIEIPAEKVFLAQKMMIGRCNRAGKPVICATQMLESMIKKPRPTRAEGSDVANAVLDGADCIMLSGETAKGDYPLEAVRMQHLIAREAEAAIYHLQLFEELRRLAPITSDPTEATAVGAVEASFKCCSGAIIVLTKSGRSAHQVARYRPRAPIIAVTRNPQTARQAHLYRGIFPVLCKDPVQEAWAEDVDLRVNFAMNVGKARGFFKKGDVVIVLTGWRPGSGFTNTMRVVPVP
Outline: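 Enzyme was run at intermediate activity so both inhibitors and activators could be detected. ATP formed from ADP and PEP by 0.1 nM human PKM2 during a 1 h room-temperature incubation was quantified by coupled luciferase luminescence.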

[20] = target: Pyruvate kinase PKM (Homo sapiens) (UniProt P14618); test: qHTS Assay for Inhibitors of Human Muscle Pyruvate Kinase (AID 958); conditions: purified human PKM enzyme activity
Outline: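 ATP production by PKM2 detected via luciferase luminescence after 1 h room-temperature reaction (0.1 nM enzyme, PEP at Km 0.5 mM, ADP 0.1 mM, pH 7.2 imidazole buffer). Inhibition scaled to no-enzyme control; activation referenced to 0.3 nM enzyme wells.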

[21] = target: Pyruvate kinase (Leishmania mexicana) (UniProt Q27686); test: qHTS Validation Assay for Activators of Leishmania Mexicana Pyruvate Kinase (AID 959); conditions: purified L. mexicana pyruvate kinase, enzyme activity; series mostly up to 57.5 µM
Outline: (§1)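 Purified LmPYK (E451W mutant, 0.2 nM) was incubated 1 h at room temperature with 0.5 mM PEP and 0.1 mM ADP in 50 mM imidazole pH 7.2, 50 mM KCl, 7 mM MgCl2; ATP formed was read by PKLight luminescence, normalized to DMSO wells.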

[22] = target: Alpha-galactosidase A (Homo sapiens) (UniProt P06280); test: Counterscreen for Glucocerebrosidase Inhibitors: qHTS Assay for Human alpha-Galactosidase at pH 4.5 (AID 992); conditions: purified enzyme, fluorogenic substrate; series mostly up to 76.9 µM; also: 0% is about no effect
Outline: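 Read-out is 4-methylumbelliferone fluorescence (365 nm excitation, 440 nm emission) after a pH 10 NaOH/glycine stop. Reactions held 2 nM enzyme and 80 uM substrate at pH 4.5 for 20 min at room temperature.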

[23] = target: alpha-glucosidase (Oryza sativa, rice) (UniProt Q653V4); test: Counterscreen for Glucocerebrosidase Inhibitors: qHTS Assay for Rice alpha-Glucosidase at pH 5.0 (AID 997); conditions: rice alpha-glucosidase enzyme activity; series mostly up to 76.9 µM;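 also: 0% = full activity with enzyme and -100% = basal without enzyme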
Outline: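 Rice alpha-glucosidase (4 nM final) with 400 uM 4-methylumbelliferyl-alpha-D-glucopyranoside in citrate buffer pH 5.0, 20 min at room temperature, stopped at pH 10; fluorescence 365/440 nm, compounds 0.7 nM–77 uM, AC50 from Hill fits.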

[24] = target: Pyruvate kinase (Leishmania mexicana) (UniProt Q27686); test: qHTS Validation Assay for Inhibitors of Leishmania Mexicana Pyruvate Kinase (AID 945);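 also: 0% = DMSO only neutral control wells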; conditions: purified L. mexicana pyruvate kinase, enzyme activity, E451W mutant enzyme; series mostly up to 57.5 µM
Outline: as §1

CCCCC[C@H](O)/C=C/[C@H]1C=CC(=O)[C@@H]1C/C=C\CCCC(=O)O
inactive: Potency [1] > 20.6 µM | activity change, negative = inhibition [2] 7.12% [at 6.83 µM] | activity change, negative = inhibition [3] -13.8% [at 3.88 µM]

COc1cccc(CNc2ccc3nc(-c4ccc(N)cc4)c(OC)n3n2)c1
active: Potency [4] 39.8 µM | Potency [6] 5.01 µM
inactive: Potency [1] > 46 µM | Potency [5] | Potency [7] | Potency [8] | Potency [9] | Potency [2] | Potency [3]

C=CCN1CCN(c2nc3ccccc3nc2C#N)CC1
active: Potency [4] 0.1 µM | Potency [12] 1.26 µM
inactive: Potency [1] > 46 µM | Potency [10] > 46 µM | Potency [11] | Potency [7] | Potency [9] | Potency [2] | Potency [3]

COc1cccc(C=NC=Nc2cccc(OC)c2)c1
inactive: Potency [1] > 46 µM | Potency [10] > 46 µM | Potency [7] | Potency [9] | Potency [2] | Potency [3]
active: Potency [4] 1 µM

c1ccc(N2CCN(CCCOc3ccc4c(c3)OCO4)CC2)cc1
active: Potency [4] 12.6 µM | Potency [6] 3.16 µM | Potency [12] 0.126 µM | Potency [13] 5.01 µM
inactive: Potency [1] > 46 µM | Potency [10] > 46 µM | Potency [7] | Potency [9] | Potency [2] | Potency [3]

O=S(=O)(NCCCCCCc1ccccc1)c1cccc2c(Cl)cccc12
active: Potency [4] 15.8 µM | Potency [6] 2.51 µM
inactive: Potency [10] > 46 µM | Potency [7] | Potency [9] | Potency [2] | Potency [3]

CC(=O)NCCc1c(Cc2ccccc2)[nH]c2ccccc12
active: Potency [4] 12.6 µM | Potency [6] 7.94 µM
inactive: Potency [10] > 46 µM | Potency [11] | Potency [7] | Potency [9] | Potency [2] | Potency [3]

Fc1cccc(/C=N\N=C/c2cccc(F)c2)c1
inactive: Potency [10] > 46 µM | Potency [5] | Potency [11] | outcome [14] | Potency [7] | Potency [15] | Potency [17] | Potency [18] | outcome [19] | Potency [21] | outcome [22] | outcome [23] | Potency [8] | Potency [9] | Potency [2] | Potency [3]
active: Potency [4] 0.2 µM | Potency [16] 3.16 µM | Potency [20] 2.51 µM

C#C[C@]1(O)CC[C@H]2[C@H]3CCC4=Cc5oncc5C[C@]4(C)[C@@H]3CC[C@]21C
inactive: Potency [10] > 46 µM | outcome [14] | Potency [7] | Potency [24] | outcome [19] | outcome [22] | outcome [23] | Potency [8] | Potency [9] | Potency [2] | Potency [3]
active: Potency [4] 12.6 µM | Potency [18] 7.94 µM
